As usually defined, the inhibition is the relative decrease from the control value, in per cent.

Results on 74 compounds are retold here after PubChem BioAssay AID2291 (The Scripps Research Institute Molecular Screening Center, 2010).

The campaign covered roughly 16,000 compounds. About 75 (0.5%) were called active. Cut-off read from the data, not from the text of the source: active = inhibition above about 30%; inactive = the rest. The entries come from a sample that favours actives as a whole.

In this assay the target is Protein phosphatase methylesterase 1 (Homo sapiens) (UniProt Q9Y570). Kind of assay: Maybridge compound blocking human PME-1 (AID 2291). To be noted: recombinant PME-1, FP-Rh probe fluorescence polarization; at 9 µM; active compounds read high. A general note: Fluorescence polarisation rises when a labelled molecule tumbles more slowly, as on binding a larger partner.
Protein phosphatase methylesterase 1 (Homo sapiens), sequence (Q9Y570 whole entry, looked up): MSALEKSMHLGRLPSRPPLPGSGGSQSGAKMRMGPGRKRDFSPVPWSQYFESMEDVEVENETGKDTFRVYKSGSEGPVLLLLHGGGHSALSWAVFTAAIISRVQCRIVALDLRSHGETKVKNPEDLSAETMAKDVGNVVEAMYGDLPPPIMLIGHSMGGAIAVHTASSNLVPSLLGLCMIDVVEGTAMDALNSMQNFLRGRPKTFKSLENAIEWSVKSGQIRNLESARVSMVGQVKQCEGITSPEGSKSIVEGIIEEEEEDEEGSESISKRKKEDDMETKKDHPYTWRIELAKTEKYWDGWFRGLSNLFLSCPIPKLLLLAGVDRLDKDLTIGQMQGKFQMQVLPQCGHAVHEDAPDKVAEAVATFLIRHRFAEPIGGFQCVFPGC
Consider `Cc1cc2nc(C)c(C)nc2cc1C`, for which the inhibition is -1.82% (inactive). Turning to `O=S(=O)(Oc1cccc(C(F)(F)F)c1)c1cc(S(=O)(=O)c2ccccc2)cs1`, the inhibition is -3.1% (inactive).

As for `CC1=C(C(=O)O)N2C(=O)[C@H](NC(=O)[C@@H](N)c3ccccc3)C2SC1` (some centres undefined), the inhibition was 0.953% (inactive). Turning to `NC(=S)N/N=C\Cc1nnnn1-c1ccc(Cl)cc1`, the inhibition was 1.94% (inactive). In the case of `CS/C(N)=N/N=C/c1cccs1` it was 1.26% (inactive); in that of `COc1cccc(NC(=S)NNC(=S)NC2CC3CCC2C3)c1` (centres undefined), 5.71% (inactive). Under `S=C(SCc1ncon1)N1CCSCC1` stands -2.3% (inactive); under `CCCN(CCC)S(=O)(=O)c1ccc(C(=O)O/N=C(\C)c2ccccc2O)cc1`, 0.391% (inactive); under `CCOC(=O)NC(=O)/C(=C/NCc1cccs1)C(=O)OCC`, 0.233% (inactive). In the case of `C/C(=N\NC(N)=S)c1csc(-c2ccccc2)n1` it was 4.41% (inactive); in that of `Cc1ccc(S(=O)(=O)NC(=O)NCCSCc2ccco2)cc1`, 5.18% (inactive). Consider `COC(=O)c1scc(S(=O)(=O)Cc2ccco2)c1N/N=C(\C#N)S(=O)(=O)C(C)C`, for which the inhibition is 7.89% (inactive). In the case of `CN1CCCCC(C2=C(Cl)C(=O)CCC2)C1=O` (centres undefined) it was 3.98% (inactive); in that of `NC(=O)c1ccc(-c2csnn2)cc1`, 4.57% (inactive); in that of `CC(=O)Nc1ccc(C)cc1N=Cc1ccncc1`, 2.67% (inactive).

Regarding `CSc1nc2c(c(/C=C/c3ccccc3)c1C#N)CCC2`, the inhibition was 0.0789% (inactive).

With `O=S(=O)(NC1Cc2ccccc2C1)c1ccc(-c2csnn2)cc1`, the inhibition was 7.03% (inactive). As to `O=C(Sc1ccccc1)c1ccc(C(F)(F)F)cc1`, the inhibition is -0.43% (inactive). Consider `O=C(O)C1CC2CC1CCC2O` (centres undefined), for which the inhibition is 4.17% (inactive). Take `CCCc1c(C(=O)Nc2ccc(F)cc2)cnn1-c1ccccc1`: the inhibition was 3.87% (inactive). In the case of `CC(=O)Nc1cccc(-n2nnc(SCC(=O)c3cc(-c4ccccc4)no3)n2)c1` it was -46.5% (inactive); in that of `NC(=O)C1CCN(CC(O)CSc2ccc(F)cc2)CC1` (centres undefined), 0.714% (inactive); in that of `CCCCCCCCCCCCCC#CC(O)C(N)CO` (centres undefined), -4.1% (inactive). Consider `CCCCc1ccc(-n2c(-c3ccc(F)cc3)coc2=O)cc1`, for which the inhibition is 2.07% (inactive). In the case of `O/N=C/c1ccc(F)c(Cl)c1` it was 2.78% (inactive); in that of `O=C(O)c1nccnc1C(=O)O`, 5.09% (inactive); in that of `N#Cc1cn(C2CCCCC2)c(=O)[nH]c1=O`, 6.75% (inactive). In the case of `NNC(=O)c1csc(-c2ccc(C(F)(F)F)cn2)n1` it was 4.74% (inactive); in that of `OCCNc1nc2ccccc2[nH]1`, -2.41% (inactive); in that of `N#CCSc1ccc2ccccc2c1`, 3.36% (inactive).

As to `NC(=O)c1cccc2c1OCCO2`, the inhibition is 6.89% (inactive). Regarding `Cc1ccc(OC(=O)c2nn(-c3ccccc3)nc2C)c([N+](=O)[O-])n1`, the inhibition was -1.37% (inactive). Under `CC(C)(C)c1cc(C(=O)N/N=C/c2ccc([N+](=O)[O-])s2)n[nH]1` stands 4.23% (inactive). In the case of `N#Cc1c(C(F)(F)F)cc(-c2cccs2)nc1N1CCCCC1` it was -3.16% (inactive); in that of `O=C1Nc2ccccc2C12NNC(=S)NN2`, 65.2% (active); in that of `CCCCc1c(COC)nc(-c2ccc(Cl)cc2)[nH]c1=O`, 2.14% (inactive). Regarding `Fc1cccc(Cl)c1CN1CCN(c2ncnc3scc(-c4cccs4)c23)CC1`, the inhibition was -3.44% (inactive). Under `CC(=O)OC1=CCC2C3CC[C@@]4(C)CC(OC(C)=O)CCC4(C)C3C(OC(C)=O)CC12C` (some centres undefined) stands -6.54% (inactive).

With `CSc1c(C#N)c(N)nc(SCC(=O)c2ccc(OC(F)F)cc2)c1C#N`, the inhibition is -10.3% (inactive). Regarding `O=C(/C(=N\N=C\c1ccc2c(c1)OCO2)c1ccccc1)c1ccccc1`, the inhibition is 4.75% (inactive). In the case of `CCOC(=O)c1cnc2c(S(=O)(=O)C(C)C)csc2c1Sc1cccc(Cl)c1` it was 3.84% (inactive); in that of `CC1=CC(=O)C(CCC2=CC(=O)C(C)=CC2=O)=CC1=O`, -5.46% (inactive); in that of `FC(F)(F)c1cccc(-n2c(-c3ccncc3)n[nH]c2=S)c1`, -4.3% (inactive).

`Cn1/c(=N\N=C2CCCCC2)sc2ccccc21`: the inhibition was 24.3% (inactive). `O=c1[nH]/c(=C/c2ccc(OC(F)(F)F)cc2)c(=O)[nH]/c1=C/c1ccc(OC(F)(F)F)cc1`: the inhibition was -0.938% (inactive). As to `O=C(CN1C(=O)/C(=C/c2ccccc2Cl)N=C1c1ccccc1)c1ccccc1`, the inhibition is -14% (inactive). On to `Cn1c(=O)c(/C(N)=N/OC(=O)c2ccccc2Cl)cn(-c2ccccc2)c1=O`, for which the inhibition is -0.69% (inactive).

In the case of `O=S(=O)(c1ccccc1)c1cc(C(F)(F)F)cc(C(F)(F)F)c1`, the inhibition was -0.142% (inactive). Under `CN(C)/C=C1/C(=O)NN=C1CSc1ccc(Cl)cc1` stands 4.88% (inactive); under `O=C(Nc1ccccc1)O/N=C1/CCCc2occc21`, -1.78% (inactive). `O=C(Cc1cccc2ccccc12)NNC(=O)Nc1ccc(Cl)cc1`: the inhibition was -12.8% (inactive).

Consider `CC(=O)N1CCc2cc(NC(=S)Nc3ccccc3Cl)ccc21`, for which the inhibition was -0.615% (inactive). `CSc1nc(N)nc2nc[nH]c12`: the inhibition was -1.11% (inactive). Consider `O=C1CSC(=S)N1c1ccc(N2CCCCCC2)c(N2C(=O)CSC2=S)c1`, for which the inhibition is -4.27% (inactive).

Take `O=C1c2ccc3c4c(ccc(c24)C(=O)N1c1ccccc1)C(=O)N(c1ccccc1)C3=O`: the inhibition is 5.87% (inactive). Under `NC(=O)c1c(C(F)(F)F)cc(C(F)(F)F)cc1C(F)(F)F` stands -0.0338% (inactive); under `CSc1ccc(C(F)(F)F)cc1C(=O)/C=C/N(C)C`, -0.344% (inactive).

On to `CCOC(=O)c1c(NC(=S)Nc2ccccc2)sc2c1CCN(C)C2`, for which the inhibition was -2.27% (inactive). Under `N#Cc1cccnc1NNC(=O)c1ccccc1C(=O)O` stands -1.06% (inactive); under `CC(C)CC(NC(=O)OC(C)(C)C)C(=O)OCc1ccc(CC(=O)O)cc1` (centres undefined), -2.54% (inactive); under `CC1(C)C=Cc2cc(-c3noc(-c4ccccc4)n3)ccc2O1`, -23.5% (inactive). Under `O/N=C(\c1ccccc1)c1ccccn1` stands 1.61% (inactive); under `FC(F)(F)C1=CC=NCCN1`, 10.1% (inactive); under `CSc1nc(N)n(-c2ccccc2)n1`, 2.24% (inactive). Under `COc1cc(CC/C(C)=N/O)ccc1O` stands 3.22% (inactive); under `CCOC(=O)C1=C(C)NC(=O)NC1c1ccc(-c2cccc([N+](=O)[O-])c2)o1` (centres undefined), -24.2% (inactive).

Turning to `CCOC(=O)c1c(N/N=C\c2ccccc2O)n[nH]c1C`, the inhibition is 7.03% (inactive). Under `Cc1nc2ccccn2c1C(=O)N/N=C/c1cn(-c2ccccc2)nc1-c1cccs1` stands 1.07% (inactive); under `O=C(O)c1ccccc1/C=N/Nc1cc(Cl)ccc1Cl`, 6.19% (inactive). On to `Cc1nnc(Sc2ccc([N+](=O)[O-])c(Sc3nnc(C)s3)n2)s1`, for which the inhibition is 5.33% (inactive). In the case of `O=S(=O)(Nc1ccc2[nH]ccc2c1)c1cccs1` it was 3.17% (inactive); in that of `COC(=O)c1cc(S(=O)(=O)NCc2csc(-c3cccs3)n2)oc1C`, -1.1% (inactive); in that of `CCOC(=O)CNC(=O)CCc1cc(OC)c(OC)c(OC)c1`, 6.62% (inactive). Under `FC(F)(F)c1ccc(Cl)c(NC(=S)NN=C2CCCCCC2)c1` stands 0.88% (inactive).
